Measurements reported in the supplement of paper PMC11732987, “Enantioselective OTUD7B fragment discovery through chemoproteomics screening and high-throughput optimisation” (Communications Chemistry, 2025).

Legend:
Assay in all cases: log2 ratio of Biotin-Ahx-Ub-VS probe labelling (fragment/DMSO); higher = less target engagement (more negative = stronger competition), active = hit call of the paper (q ≤ 0.05, log2 ratio ≤ -1)
Details in all cases: compound concentration: 200 uM; treatment time: 3 h
USP34 = USP34 (UniProt Q70CQ2)
Chain of USP34 (Q70CQ2 whole entry, the tested form may be a part): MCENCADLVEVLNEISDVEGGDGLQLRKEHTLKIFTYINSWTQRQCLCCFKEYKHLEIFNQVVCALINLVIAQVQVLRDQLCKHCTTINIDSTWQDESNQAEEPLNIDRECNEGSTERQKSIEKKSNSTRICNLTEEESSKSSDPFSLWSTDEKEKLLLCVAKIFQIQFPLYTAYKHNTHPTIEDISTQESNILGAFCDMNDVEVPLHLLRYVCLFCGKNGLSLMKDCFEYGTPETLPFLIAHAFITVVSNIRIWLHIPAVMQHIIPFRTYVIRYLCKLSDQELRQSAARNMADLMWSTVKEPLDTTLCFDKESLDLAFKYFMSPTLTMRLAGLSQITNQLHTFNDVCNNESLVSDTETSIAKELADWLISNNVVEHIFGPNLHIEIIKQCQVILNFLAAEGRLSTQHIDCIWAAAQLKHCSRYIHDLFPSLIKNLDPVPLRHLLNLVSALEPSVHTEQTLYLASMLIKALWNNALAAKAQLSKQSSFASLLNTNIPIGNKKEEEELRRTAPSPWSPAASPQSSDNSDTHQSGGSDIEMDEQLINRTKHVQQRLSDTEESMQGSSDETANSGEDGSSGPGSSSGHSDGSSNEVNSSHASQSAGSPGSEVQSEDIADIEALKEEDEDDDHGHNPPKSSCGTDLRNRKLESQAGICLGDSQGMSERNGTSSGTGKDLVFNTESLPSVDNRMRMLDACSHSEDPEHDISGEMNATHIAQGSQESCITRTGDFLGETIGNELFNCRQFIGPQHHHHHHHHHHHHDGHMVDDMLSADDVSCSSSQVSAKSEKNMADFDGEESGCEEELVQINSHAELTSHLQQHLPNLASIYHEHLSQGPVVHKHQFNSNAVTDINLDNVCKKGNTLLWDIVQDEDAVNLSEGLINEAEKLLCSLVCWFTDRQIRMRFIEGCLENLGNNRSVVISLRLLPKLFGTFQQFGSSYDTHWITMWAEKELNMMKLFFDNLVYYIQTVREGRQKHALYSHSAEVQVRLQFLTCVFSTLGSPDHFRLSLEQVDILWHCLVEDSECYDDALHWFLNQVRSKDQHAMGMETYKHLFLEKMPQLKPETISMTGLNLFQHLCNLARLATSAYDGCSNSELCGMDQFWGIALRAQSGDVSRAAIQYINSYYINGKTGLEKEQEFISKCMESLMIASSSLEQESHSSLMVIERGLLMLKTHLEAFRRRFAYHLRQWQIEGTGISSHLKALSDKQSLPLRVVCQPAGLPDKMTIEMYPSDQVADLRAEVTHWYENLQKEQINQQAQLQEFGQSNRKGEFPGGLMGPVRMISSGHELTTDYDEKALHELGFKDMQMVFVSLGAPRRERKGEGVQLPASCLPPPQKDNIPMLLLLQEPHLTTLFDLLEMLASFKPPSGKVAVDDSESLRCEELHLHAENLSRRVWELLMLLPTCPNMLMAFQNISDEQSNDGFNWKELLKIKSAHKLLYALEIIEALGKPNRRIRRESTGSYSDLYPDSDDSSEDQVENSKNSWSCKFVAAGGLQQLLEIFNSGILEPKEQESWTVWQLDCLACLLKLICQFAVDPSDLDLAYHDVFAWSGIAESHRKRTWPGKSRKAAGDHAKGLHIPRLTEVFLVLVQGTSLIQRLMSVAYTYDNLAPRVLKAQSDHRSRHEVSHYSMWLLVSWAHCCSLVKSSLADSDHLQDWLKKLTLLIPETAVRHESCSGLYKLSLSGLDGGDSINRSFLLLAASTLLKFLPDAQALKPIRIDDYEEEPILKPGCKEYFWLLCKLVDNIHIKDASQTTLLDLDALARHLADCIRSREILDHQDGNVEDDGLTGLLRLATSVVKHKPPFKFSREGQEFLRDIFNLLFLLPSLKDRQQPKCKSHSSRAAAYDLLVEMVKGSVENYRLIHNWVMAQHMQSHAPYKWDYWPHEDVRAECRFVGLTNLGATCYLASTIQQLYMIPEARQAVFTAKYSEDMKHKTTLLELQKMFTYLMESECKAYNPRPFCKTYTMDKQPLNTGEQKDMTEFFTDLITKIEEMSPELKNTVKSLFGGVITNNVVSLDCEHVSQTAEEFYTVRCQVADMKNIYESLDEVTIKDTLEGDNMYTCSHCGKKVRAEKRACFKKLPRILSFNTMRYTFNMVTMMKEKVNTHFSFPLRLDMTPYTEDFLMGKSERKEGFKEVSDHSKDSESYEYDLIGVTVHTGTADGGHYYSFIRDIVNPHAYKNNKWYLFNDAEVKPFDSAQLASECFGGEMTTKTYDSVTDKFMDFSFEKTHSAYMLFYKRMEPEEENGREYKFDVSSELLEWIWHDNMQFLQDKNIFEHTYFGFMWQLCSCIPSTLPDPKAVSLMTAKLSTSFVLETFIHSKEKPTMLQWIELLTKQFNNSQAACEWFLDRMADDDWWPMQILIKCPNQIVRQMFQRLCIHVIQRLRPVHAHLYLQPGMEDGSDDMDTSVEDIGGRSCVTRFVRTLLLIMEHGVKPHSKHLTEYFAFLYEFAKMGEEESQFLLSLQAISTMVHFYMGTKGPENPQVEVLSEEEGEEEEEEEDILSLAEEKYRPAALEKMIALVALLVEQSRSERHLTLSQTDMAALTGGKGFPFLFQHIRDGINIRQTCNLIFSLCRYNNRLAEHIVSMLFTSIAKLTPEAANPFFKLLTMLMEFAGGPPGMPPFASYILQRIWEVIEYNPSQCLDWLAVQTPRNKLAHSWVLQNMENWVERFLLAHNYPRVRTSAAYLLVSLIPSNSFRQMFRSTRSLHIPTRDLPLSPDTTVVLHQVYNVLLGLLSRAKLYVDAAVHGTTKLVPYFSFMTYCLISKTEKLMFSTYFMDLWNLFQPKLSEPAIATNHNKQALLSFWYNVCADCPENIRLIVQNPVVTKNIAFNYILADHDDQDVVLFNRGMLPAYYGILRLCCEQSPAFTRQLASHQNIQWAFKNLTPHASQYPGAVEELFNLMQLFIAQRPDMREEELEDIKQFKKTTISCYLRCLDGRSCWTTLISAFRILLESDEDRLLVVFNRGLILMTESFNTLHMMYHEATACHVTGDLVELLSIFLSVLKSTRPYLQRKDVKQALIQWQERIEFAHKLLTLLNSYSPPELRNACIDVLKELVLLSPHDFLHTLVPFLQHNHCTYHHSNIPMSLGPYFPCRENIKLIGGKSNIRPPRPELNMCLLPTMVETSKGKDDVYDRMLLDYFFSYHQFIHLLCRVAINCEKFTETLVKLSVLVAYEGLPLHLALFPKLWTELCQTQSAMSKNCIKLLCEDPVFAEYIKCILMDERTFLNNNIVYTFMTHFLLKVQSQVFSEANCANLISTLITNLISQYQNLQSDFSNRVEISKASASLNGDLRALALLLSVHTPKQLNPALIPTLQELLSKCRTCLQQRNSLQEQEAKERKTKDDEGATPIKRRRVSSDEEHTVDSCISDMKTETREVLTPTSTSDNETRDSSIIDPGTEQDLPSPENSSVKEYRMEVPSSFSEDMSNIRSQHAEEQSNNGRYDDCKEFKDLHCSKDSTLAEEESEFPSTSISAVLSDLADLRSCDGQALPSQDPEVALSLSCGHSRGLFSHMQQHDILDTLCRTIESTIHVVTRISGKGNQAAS
Summary of the method: (§1)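 Labelled DUBs from HEK293T lysate were NeutrAvidin-enriched, digested with LysC and trypsin, and run by diaPASEF LC-MS/MS. Before that, each 495 µg sample in Tris/CHAPS/IGEPAL buffer with protease inhibitors was treated in triplicate with fragment at 200 µM or vehicle for 3 h, then with Biotin-Ahx-Ub-VS at 0.5 µM final for 1 h. Values are average log2 ratios of fragment over vehicle by unpaired t-test, based on global-median-normalised Spectronaut label-free quantities from proteins with ≥2 unique peptides.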

USP36 = target: T1, USP36 (UniProt Q9P275)
T1 sequence (whole entry): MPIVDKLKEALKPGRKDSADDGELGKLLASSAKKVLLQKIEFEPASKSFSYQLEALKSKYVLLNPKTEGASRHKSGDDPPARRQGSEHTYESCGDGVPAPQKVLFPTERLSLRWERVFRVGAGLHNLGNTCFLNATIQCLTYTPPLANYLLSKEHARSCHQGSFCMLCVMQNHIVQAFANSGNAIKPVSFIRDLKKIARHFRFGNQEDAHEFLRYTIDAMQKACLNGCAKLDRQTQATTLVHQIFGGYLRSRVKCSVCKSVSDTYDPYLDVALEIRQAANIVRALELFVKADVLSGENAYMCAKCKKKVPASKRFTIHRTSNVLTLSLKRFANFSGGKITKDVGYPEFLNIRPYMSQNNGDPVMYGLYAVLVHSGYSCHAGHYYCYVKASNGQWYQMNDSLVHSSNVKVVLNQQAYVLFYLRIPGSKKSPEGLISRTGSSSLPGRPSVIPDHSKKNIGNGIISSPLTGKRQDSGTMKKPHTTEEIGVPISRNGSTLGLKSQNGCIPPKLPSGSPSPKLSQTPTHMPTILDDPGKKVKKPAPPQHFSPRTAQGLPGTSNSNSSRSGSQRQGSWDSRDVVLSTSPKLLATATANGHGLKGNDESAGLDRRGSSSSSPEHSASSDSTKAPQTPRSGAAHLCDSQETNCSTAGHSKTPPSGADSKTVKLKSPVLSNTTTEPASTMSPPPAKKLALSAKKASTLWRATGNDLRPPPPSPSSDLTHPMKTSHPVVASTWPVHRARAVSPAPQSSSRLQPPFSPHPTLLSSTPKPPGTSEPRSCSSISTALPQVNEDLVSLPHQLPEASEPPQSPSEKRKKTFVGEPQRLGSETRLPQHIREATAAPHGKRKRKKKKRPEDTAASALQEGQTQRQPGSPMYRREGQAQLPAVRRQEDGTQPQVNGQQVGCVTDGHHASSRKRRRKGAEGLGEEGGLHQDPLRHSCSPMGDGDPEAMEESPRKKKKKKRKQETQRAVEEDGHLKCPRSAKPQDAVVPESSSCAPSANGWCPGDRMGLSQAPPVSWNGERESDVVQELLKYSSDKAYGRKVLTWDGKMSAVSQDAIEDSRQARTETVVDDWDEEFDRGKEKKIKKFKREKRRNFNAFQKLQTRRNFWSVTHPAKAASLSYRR
Summary of the method: as §1

USP38 = target: T2, USP38 (UniProt Q8NB14)
T2 sequence (whole entry): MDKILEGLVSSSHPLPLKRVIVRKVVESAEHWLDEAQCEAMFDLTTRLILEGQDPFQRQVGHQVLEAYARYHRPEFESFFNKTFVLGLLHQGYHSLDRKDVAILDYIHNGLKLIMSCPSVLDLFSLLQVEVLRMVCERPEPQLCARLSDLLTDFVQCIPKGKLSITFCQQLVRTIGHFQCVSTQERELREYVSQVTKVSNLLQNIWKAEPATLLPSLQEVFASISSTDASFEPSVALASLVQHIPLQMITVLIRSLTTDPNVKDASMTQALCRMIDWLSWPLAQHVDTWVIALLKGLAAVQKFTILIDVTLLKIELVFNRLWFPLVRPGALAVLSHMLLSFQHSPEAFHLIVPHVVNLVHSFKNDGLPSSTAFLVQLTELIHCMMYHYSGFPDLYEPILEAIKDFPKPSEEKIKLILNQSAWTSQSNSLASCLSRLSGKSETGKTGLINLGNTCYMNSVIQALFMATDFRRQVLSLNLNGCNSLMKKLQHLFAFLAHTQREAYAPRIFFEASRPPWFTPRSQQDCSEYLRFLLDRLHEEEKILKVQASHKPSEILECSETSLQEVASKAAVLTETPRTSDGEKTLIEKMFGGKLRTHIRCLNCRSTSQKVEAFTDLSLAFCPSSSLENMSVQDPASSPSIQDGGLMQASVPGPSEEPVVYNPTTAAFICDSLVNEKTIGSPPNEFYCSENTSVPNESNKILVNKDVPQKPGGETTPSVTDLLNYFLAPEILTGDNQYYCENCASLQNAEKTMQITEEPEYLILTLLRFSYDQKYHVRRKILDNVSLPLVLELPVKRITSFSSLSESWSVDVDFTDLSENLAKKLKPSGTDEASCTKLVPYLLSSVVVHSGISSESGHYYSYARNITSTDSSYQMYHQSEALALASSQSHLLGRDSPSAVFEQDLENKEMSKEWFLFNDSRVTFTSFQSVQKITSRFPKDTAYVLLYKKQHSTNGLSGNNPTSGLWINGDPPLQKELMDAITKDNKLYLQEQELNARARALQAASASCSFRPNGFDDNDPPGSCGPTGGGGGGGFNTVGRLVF
Summary of the method: as §1

USP39 = target: T3, USP39 (UniProt Q53GS9)
T3 sequence (whole entry): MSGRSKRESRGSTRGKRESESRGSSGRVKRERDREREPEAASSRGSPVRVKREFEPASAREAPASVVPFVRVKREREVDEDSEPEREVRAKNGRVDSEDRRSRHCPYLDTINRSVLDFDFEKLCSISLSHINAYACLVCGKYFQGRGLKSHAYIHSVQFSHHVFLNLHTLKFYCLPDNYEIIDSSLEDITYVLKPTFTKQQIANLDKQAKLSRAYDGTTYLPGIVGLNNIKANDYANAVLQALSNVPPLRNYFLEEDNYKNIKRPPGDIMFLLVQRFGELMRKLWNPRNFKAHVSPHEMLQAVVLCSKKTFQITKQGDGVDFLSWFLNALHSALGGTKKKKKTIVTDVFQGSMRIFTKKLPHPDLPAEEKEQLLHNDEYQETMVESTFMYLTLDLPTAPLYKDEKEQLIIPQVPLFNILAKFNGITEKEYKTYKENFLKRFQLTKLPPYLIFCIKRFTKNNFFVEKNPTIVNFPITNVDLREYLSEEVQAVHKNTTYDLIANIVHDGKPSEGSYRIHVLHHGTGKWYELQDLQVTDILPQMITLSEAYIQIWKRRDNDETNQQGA
Summary of the method: as §1

USP4 = target: T4, USP4 (UniProt Q13107)
T4 sequence (whole entry): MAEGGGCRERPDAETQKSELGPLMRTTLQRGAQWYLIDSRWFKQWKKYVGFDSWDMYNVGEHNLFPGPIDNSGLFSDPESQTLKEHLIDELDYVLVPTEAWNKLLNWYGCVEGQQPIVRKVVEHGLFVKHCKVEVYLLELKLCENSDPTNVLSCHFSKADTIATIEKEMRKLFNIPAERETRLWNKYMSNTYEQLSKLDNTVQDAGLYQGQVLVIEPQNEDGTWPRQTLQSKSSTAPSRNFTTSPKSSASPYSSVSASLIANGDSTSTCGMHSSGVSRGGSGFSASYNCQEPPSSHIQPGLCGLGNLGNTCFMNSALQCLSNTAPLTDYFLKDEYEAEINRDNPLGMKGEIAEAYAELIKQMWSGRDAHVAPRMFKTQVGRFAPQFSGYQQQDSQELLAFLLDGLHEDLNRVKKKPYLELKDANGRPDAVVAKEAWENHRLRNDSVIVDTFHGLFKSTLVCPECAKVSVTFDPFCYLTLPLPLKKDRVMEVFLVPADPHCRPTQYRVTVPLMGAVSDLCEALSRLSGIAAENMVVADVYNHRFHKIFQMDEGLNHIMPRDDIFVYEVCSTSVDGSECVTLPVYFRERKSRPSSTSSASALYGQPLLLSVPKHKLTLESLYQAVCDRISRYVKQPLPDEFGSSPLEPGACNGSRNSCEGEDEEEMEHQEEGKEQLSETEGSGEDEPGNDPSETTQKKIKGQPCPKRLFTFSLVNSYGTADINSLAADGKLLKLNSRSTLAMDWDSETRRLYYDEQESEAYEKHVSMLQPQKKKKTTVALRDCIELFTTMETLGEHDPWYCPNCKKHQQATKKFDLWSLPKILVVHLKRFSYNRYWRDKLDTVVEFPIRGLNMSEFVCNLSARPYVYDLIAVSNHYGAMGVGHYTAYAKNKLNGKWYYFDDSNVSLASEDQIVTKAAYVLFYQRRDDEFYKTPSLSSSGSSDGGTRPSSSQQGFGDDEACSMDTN
Summary of the method: as §1

Measured: log2 ratio of Biotin-Ahx-Ub-VS probe labelling

Cl.O=C(CCl)NCCN1CCc2ccccc21
inactive: USP34 -0.536 | USP36 -0.231 | USP38 -0.723 | USP39 0.178 | USP4 -0.666
